Screens: PubChem BioAssay, National Center for Advancing Translational Sciences (NCATS)
Most compounds without a hit are left out; they make up all but 14% or so of the library.
Pf growth 48h – inhibits P. falciparum growth in the first generation, 48 h | P. falciparum luciferase growth in erythrocytes, 48 h | Potency, µM (highest dose often 28.7 µM), for inactives: top-dose activity change, negative = inhibition, hits mostly inhibitors | AID 504832 | 5.9% of 310,000 active; note: potency is the fitted concentration of half-maximal effect
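A one-generation exposure of luciferase-tagged malaria parasites in RPMI 1640/Albumax erythrocyte culture, 37 C and 5% CO2. Inhibition is inferred from decreased luminescence after adding detection reagent.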
Giardia FBPA inh – Giardia lamblia aldolase inhibition. A8B2U2. purified Giardia FBPA. Potency, µM (top dose mostly 59.6 µM), for the others: at the highest dose activity, negative = inhibition, actives largely listed as inhibitors. 0.71% of 290,000 active. AID 2451; note: potency is the fitted concentration of half-maximal effect; nearly all actives have a fitted effect of over 55% in size
Target sequence (A8B2U2 whole entry, looked up): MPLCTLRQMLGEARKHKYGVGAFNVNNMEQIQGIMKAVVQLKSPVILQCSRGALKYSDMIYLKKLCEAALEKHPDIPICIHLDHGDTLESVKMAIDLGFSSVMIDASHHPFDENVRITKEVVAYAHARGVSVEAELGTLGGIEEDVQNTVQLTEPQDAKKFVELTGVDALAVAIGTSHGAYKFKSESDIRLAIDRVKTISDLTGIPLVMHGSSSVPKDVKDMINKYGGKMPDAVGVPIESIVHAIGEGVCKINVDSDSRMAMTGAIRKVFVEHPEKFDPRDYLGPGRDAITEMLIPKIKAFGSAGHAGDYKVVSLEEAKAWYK
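40 nM FBPA preincubated 10 min at RT with compound (up to 57.5 uM final), then substrate plus GAPDH/TPI/NAD/arsenate coupling and diaphorase/resazurin added. Fluorescence read after 20 min at RT, 525/598 nm.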
Pf growth 96h – inhibits malaria parasite growth, 96 h; P. falciparum luciferase reporter growth, 96 h; 6.9% of 320,000 active; Potency, µM (series often up to 28.7 µM), for the others: at the highest dose activity change, negative = inhibition, actives largely listed as inhibitors; note: potency is the fitted concentration of half-maximal effect
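Infected RBCs, 2% Hct / 0.05% parasitemia final; luciferase-reporter P. falciparum; cpd 96 h, 37 C, 5% CO2; luciferase detection reagent; luminescence.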
HCMV inh – human cytomegalovirus inhibition; activity change, negative = inhibition, % at 57.5 µM; HFF cells, HCMV-luciferase reporter, 72 h; active compounds read low; 4.5% of 410,000 active; in the data active = activity change below about -60%; inconclusive = no clear call, values can overlap the other calls; inactive = above about -39%
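Cell-based, HFFs, 1000 cells/well, 16 h 37C; cpds in DMSO + HCMV-luc, MOI 1 PFU/cell; 72 h 37C; OneGlo luminescence after 5 min RT; norm. to buffer vs Salinomycin 10uM.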
Sm TGR inh – S. mansoni TGR enzyme inhibition; purified TGR, DTNB reduction, TNB absorbance 405 nm; Potency, µM (highest dose often 114 µM), without a hit: top-dose activity change, negative = inhibition, most hits filed as inhibitors; 3% of 360,000 active; note: potency is the fitted concentration of half-maximal effect; nearly all actives have a fitted effect of over 60% in size
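TGR 20 nM + NADPH 100 uM (dispensed conc.), cpd preinc 15 min RT; start with NADPH (500 uM addition) then DTNB (15 mM addition). Kinetic TNB absorbance, 405 nm filter. Four-parameter Hill fit across titration.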
* hit, by the source's call; ? = inconclusive; . = no result given. Unless noted, calls come from the whole dose curve; as a rule, active = well fitted curve in the direction sought with a large enough effect; inconclusive = small, poorly fitted or top-dose-only effect, or another doubt; inactive = no such curve, though single readings can be large; an effect the other way counts as inactive or inconclusive. % is set by controls: 0 for no effect and ±100 for the full control effect.

SMILES	Pf growth 48h	Giardia FBPA inh	Pf growth 96h	HCMV inh	Sm TGR inh
Clc1cccc(Cc2c(C3CCCCC3)nc3c4ccccc4ccn23)c1	.	.	.	73	.
COCc1cc(=O)[nH]c(N2CCN(c3ccccc3OC)CC2)n1	0%	3%	8.3µM*	-2	?
COC(=O)C1=C(N)Oc2cc(C)[nH]c(=O)c2C1c1cccnc1 (centres undefined)	48%	3%	4%	-37	13%
CN(c1ccccc1)S(=O)(=O)c1ccccc1Br	-29%	.	22%	-81*	0%
CCOC(=O)c1[nH]c(C)c(CCC(=O)N2CCN(c3cccc(C)c3C)CC2)c1C	.	.	.	-24	16%
CC(=O)NCc1ccc(C(=O)O)cc1	29%	-1%	38%	-25	-1%
Cc1cc(-c2ccccc2)c2ccc(NC(=O)C(C)(C)C)nc2n1	?	-9%	?	18	10%
Cc1ccc(Sc2c(C(=O)Nc3ccc(F)cc3F)c(C(F)(F)F)nn2C)cc1	?	-1%	?	-12	0%
CCN(CC)S(=O)(=O)c1cccc(S(=O)(=O)c2cccc(S(=O)(=O)N(CC)CC)c2)c1	?	-2%	?	-69*	2%
COc1ccc(SC[C@H](Cc2ccccc2)N2CC[C@@H](NC(=O)OCc3ccccc3)CCC2=O)cc1	7.4µM*	.	?	6	0%
Oc1ccccc1C1N=C(c2ccccc2)NC(c2ccccc2)=N1	.	-7%	1.7µM*	-9	1%
CN(Cc1ccccc1)S(=O)(=O)c1ccc2c(c1)CCC(=O)N2	4%	-8%	6%	14	0%
O=C(c1ccc2ncsc2c1)N1CCN(c2nc3ccccc3s2)CC1	-15%	.	0%	-74*	-21%
O=C(O)c1ccc(S(=O)(=O)c2ccc([N+](=O)[O-])cc2[N+](=O)[O-])cc1	?	-22%	6%	-22	0.1µM*
COc1ccc(C(=O)C2CCCN(C(=O)COc3ccc(C(C)=O)cc3)C2)cc1F (centres undefined)	-13%	1%	12µM*	24	.
CCOC(=O)C1CCN(C(=O)c2cc3c(=O)n4cccc(C)c4nc3s2)CC1	7%	-1%	29%	38	3%
O=C(O)CCC(=O)C(=O)O (tested in a mixture with another compound)	.	-3%	.	.	.
O=c1[nH]c2ccccc2n1C1CCN(C(c2nnnn2C2CCCC2)C2CC2)CC1 (centres undefined)	.	.	.	-13	.
CCNC(=O)CN(c1ccc(Oc2ccccc2)cc1)S(=O)(=O)c1ccccc1	-23%	.	-3%	-26	-1%
CCCn1c(C(O)c2ccc(OC)c(OC)c2)nc2ccccc21 (centres undefined)	19%	-6%	?	-69*	-2%
NS(=O)(=O)OCc1ccc(C(F)(F)F)cc1	51%	3%	0%	-20	-26%
O=C(c1cc2ccccc2[nH]1)N(Cc1cccnc1)CC1CCCN(C2CCCCC2)C1 (centres undefined)	10µM*	.	?	40	-12%
COC(=O)c1cc(NC(=O)COC(=O)C2CCC2)cc(C(=O)OC)c1	1%	.	31%	7	-9%
Cc1cnc(C(=O)Nc2cccc3ncccc23)cn1	2%	-3%	?	-3	3%
COCCCNC1=C(Cl)C(=O)c2ccccc2C1=O	4.1µM*	-12%	2.3µM*	-22	-32%
CCOC(=O)C(C)Sc1nc(-c2ccco2)cc(C(F)(F)F)c1C#N (centres undefined)	?	-2%	?	-7	22µM*
COc1cc(-c2c(C#N)c(N)nc(SCc3ccncc3)c2C#N)cc(OC)c1OC	13µM*	0%	?	-7	-1%
COc1ccc(N2CCN(C(=O)C3CCN(S(=O)(=O)c4cn(C)cn4)CC3)CC2)cc1	.	.	.	-72*	-2%
